Experimental data: PubChem BioAssay (NCI)
The panel holds about 83,000 compounds, 20% with a hit somewhere; the sample as a whole holds those more often.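 Results are percent growth after 48 hours of single-concentration exposure. 100 means growth as in untreated cells, lower positive values show inhibition; negative values down to -100 show cell death.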 Activity calls are given as the source filed them. How the source made its calls: active means growth percent below 10; inactive means the rest.

System: HL-60(TB) leukemia
Assay: NCI-60 one-dose screen, 48 h (100 = growth as untreated, 0 = no growth, -100 = all killed)
Details: 10 µM unless noted

SMILES | growth
O=C(/C=C1\C(=O)N(Cc2ccc([N+](=O)[O-])cc2)c2ccccc21)c1ccc(OCCN2CCCC2)cc1 | 17.5% (inactive)
O=C(Nc1ccc(Oc2cccc(F)c2)c(Cl)c1)c1cnccn1 | 3.12% (active)
COc1cc2c(=O)n(CC3CCCCC3)c3c4cc[nH]c4ncc3c2cc1OC | 42.9% (inactive)
CCN1CCN(C(=O)[C@@]2(C)CC[C@]3(C)CC[C@]4(C)C(=CC(=O)[C@@H]5[C@@]6(C)CC[C@H](OC7C[C@@H](O)[C@@H](O)C(C)O7)C(C)(C)[C@@H]6CC[C@]54C)[C@@H]3C2)CC1 (some centres undefined) | -57.2% (active)
CC(=O)Nc1sc2c(c1-c1nc3ccccc3s1)CNC2 | 28.4% (inactive)
Cc1ccc2c(c1)O/C(=C\c1cccc(OCC(=O)c3ccccc3)c1)C2=O | 12.1% (inactive)
CC(C)CCC[C@@H](C)[C@H]1CCC2C3=CCC4C(=O)C=CC(=O)C4C3CC[C@@]21C (some centres undefined) | -5.46% (active)
CC(C)(C)OC(=O)CC(S(=O)(=O)c1ccccc1)S(=O)(=O)c1ccccc1 | 76.2% (inactive)
Clc1cccc(Nc2ncnc3ccc(-c4cncc(-n5cnnn5)c4)cc23)c1 | 86.6% (inactive)
CCOC(=O)C1=C(c2ccccc2)NC(=O)NC1CN1C(=O)c2ccccc2C1=O (centres undefined) | 57.4% (inactive)
COc1cc2cc(NCc3ccc(Cl)cc3)nc(C)c2cc1OC | 31.3% (inactive)
N#C/C(=C/c1ccc(O)c([N+](=O)[O-])c1)c1nc(-c2ccc([N+](=O)[O-])cc2)cs1 | 26.5% (inactive)
Cc1ccc2nc(-[n+]3cc4ccccc4cc3C)ccc2c1 | 0.144% (active)
Nc1ncc(-c2ccc3ncnc(N4CCc5cc(F)c(Cl)cc54)c3c2)cn1 | 56.5% (inactive)
N#Cc1c(-c2cccc(Cl)c2)cc(-c2cccnc2)[nH]c1=O | 66.9% (inactive)
COC(=O)[C@]12CC[C@@H](C)[C@H](C)[C@@H]1C1=CC[C@@H]3[C@@]4(C)C(C=O)=C[C@@](C)(COC(=O)/C=C/c5ccccc5)[C@@H]4[C@H](O)C[C@@]3(C)[C@]1(C)CC2 | -13% (active)
CC/C(=C(/c1ccc(Cl)cc1)c1ccc(OCCCN(C)C)cc1)c1ccc(OC)cc1 | 46.2% (inactive)

SMILES | growth
O=C(O)CC1=CCCCC1 | 95.5% (inactive)
COc1ccc(-c2nnc(COc3ccc(NC(=O)Nc4cc(C(F)(F)F)cc(C(F)(F)F)c4)cc3F)o2)cc1 | -17.2% (active)
C/C(O)=C(\C=N\C(N)=S)C(=O)Nc1ccccc1 | 105% (inactive)
OC(c1ccccc1)C(NCc1ccccc1)c1ccccc1 (centres undefined) | 98.4% (inactive)
CC(C)n1c(/C=C/[C@@H](O)C[C@@H](O)CC(=O)O)c(-c2ccc(F)cc2)c2ccccc21 | 91.4% (inactive)
CC(=O)c1cccc(O)c1 | 100% (inactive)
O=C(CCCCCNC(=O)c1cc(=O)c(O)co1)Nc1ccccc1 | 106% (inactive)
CC(=O)Nc1ccc2c(c1)C(=O)c1cccc(C(=O)O)c1-2 | 97.2% (inactive)
NC(=O)c1cccc(-c2ccc(S(=O)(=O)Nc3ccc4c(c3)N(C(=O)C3CC3)CCC4)cc2)c1 | 1.43% (active)
COc1ccc(C(=O)/C=C/c2ccc(OCc3ccccc3)c(OC)c2)cc1OC | 48.8% (inactive)
COc1ccc2[nH]c3nc4cnccc4cc3c2c1 | 108% (inactive)
O=C(Nc1ccccc1O)c1ccc(Oc2cccc(C(=O)Nc3ccccc3O)c2)cc1 | -40.4% (active)
COc1cc(C(=O)O/N=C(\N)Cc2cccc3ccccc23)cc(OC)c1OC | -37.4% (active)
O=C(Nc1ccncc1)C(=O)c1cn(S(=O)(=O)c2cccc(Cl)c2F)c2ccccc12 | 68.5% (inactive)
CCNCCCn1c2c(c3ccc([N+](=O)[O-])cc3c1=O)C(=O)c1cc(OC)cnc1-2 | -36% (active)
CSc1nc2c(c(=O)n1C)C(c1ccccc1)C1=C(N2)/C(=C/c2ccccc2)CCC1 (centres undefined) | 12.8% (inactive)
O=C(/C=C/c1cn(-c2ccccc2)nc1-c1ccc(Cl)cc1)c1ccc(F)cc1 | 56.6% (inactive)
